Compounds with a hit are over-represented: about 1.9% of the library has one in this group of screens.
MsrA inhibitor: inhibitors of bovine MsrA | AID 651718 | inhibition, % at 15.5 µM | actives 0.75% (n = 360,000) | purified bovine MsrA, absorbance read-out;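 also: 0% = vehicle wells with enzyme and 100% = reference inhibitor wells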
bovine MsrA act: bovine methionine sulfoxide reductase A activation; purified bovine MsrA, absorbance read-out; activation, % at 10.6 µM; actives 0.3% (n = 360,000); AID 602163; in the data active = activation above about 7.5%;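 also: 0% = vehicle and 100% = reference activator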
PLCb3 inh: inhibitors of human phospholipase C beta3; Q01970; Purified PLC-beta3, fluorogenic substrate, fluorescence; inhibition, % at 12.2 µM; actives 0.18% (n = 370,000); AID 720704; in the data active = inhibition above about 11%;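 also: 0% = median of compound wells on plate and 100% = full blocker control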
PLC-gamma1 inh: blocks human PLC-gamma1 enzyme activity | P19174 | purified PLC-gamma1, fluorogenic substrate, fluorescence | inhibition, % at 12.2 µM | actives 0.84% (n = 370,000); in the data active = inhibition above about 9.5%
Target sequence (P19174 whole entry, looked up): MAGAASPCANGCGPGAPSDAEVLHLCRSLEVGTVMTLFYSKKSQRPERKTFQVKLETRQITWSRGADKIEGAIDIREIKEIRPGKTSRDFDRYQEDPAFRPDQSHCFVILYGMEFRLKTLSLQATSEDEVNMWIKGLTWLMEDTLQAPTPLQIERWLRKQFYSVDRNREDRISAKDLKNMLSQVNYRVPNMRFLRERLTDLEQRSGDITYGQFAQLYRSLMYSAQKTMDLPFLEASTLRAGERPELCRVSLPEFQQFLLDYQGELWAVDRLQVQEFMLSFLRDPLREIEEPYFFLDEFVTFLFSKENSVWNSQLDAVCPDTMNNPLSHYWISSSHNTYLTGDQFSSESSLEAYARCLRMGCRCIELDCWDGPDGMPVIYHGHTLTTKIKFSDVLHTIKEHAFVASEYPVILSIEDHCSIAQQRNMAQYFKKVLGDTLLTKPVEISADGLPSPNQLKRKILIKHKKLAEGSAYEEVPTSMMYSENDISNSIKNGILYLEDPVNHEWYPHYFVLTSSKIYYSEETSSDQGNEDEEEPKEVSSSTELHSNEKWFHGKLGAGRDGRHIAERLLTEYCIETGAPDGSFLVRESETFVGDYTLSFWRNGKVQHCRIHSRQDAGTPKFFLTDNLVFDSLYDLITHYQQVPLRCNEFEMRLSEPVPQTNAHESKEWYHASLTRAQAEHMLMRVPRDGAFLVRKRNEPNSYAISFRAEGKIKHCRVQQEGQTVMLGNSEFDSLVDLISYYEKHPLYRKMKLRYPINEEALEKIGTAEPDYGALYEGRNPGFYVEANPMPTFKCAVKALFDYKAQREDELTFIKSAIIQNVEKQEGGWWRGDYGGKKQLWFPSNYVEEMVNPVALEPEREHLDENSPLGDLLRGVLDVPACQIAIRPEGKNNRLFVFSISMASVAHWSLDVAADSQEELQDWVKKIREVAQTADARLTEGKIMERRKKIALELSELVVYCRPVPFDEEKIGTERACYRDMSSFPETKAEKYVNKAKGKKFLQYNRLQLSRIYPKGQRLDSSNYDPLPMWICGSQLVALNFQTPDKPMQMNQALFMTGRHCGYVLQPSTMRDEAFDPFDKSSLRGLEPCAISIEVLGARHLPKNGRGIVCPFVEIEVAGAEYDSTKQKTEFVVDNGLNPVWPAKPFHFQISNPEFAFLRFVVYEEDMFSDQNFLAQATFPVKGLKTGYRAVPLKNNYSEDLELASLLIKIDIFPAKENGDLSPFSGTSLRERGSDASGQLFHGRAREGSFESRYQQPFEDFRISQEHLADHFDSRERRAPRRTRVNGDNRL
MsrA conf: bovine MsrA inhibition, confirmed; shares compounds with MsrA inhibitor; purified bovine MsrA, absorbance read-out; inhibition, % at 15.5 µM; actives 41% (n = 2,300); AID 651822;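 also: coupled to thioredoxin reductase with NADPH and selenocystamine and DMSO as substrate; 0% = vehicle only and 100% = full effect of reference inhibitor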
* hit, by the source's call; i = inactive; x = no result shown. Rule as the data show it, unless noted: active = inhibition above about 4.5%; inactive = the rest.

SMILES | MsrA inhibitor | bovine MsrA act | PLCb3 inh | PLC-gamma1 inh | MsrA conf
COc1cc(C2C(C(=O)c3ccco3)=C(O)C(=O)N2CCc2ccccc2)ccc1O (stereo unspecified) | 1.4 | -2.0 | 1.0 | -0.9 | x
Oc1ccc(/C=N\Nc2cc(N3CCOCC3)nc(N3CCOCC3)n2)c(O)c1 | 5.3* | -5.6 | -83.8 | -71.1 | 4.2
c1ccc(CCn2nnnc2C(c2cccs2)N2CCOCC2)cc1 (stereo unspecified) | 0.1 | -8.1 | 0.0 | 2.8 | x
C[C@H]1c2cccc(O)c2C(O)=C2C(=O)C3(O)C(O)=C(C(N)=O)C(=O)[C@@H](N(C)C)[C@@H]3[C@@H](O)[C@@H]21 (stereo partly specified) | 4.9* | -4.4 | -45.2 | -33.5 | 2.6
O=c1/c(=C/c2ccco2)sc2n1CN(c1ccccc1)CN=2 | 5.0* | -6.9 | -13.4 | -10.3 | 6.1*
COc1cc(/C=N/NC(=O)c2cc(-c3cccc(OC(C)C)c3)nc3ccccc23)ccc1O | 1.9 | -3.4 | -13.3 | -6.6 | x
COc1cc(/C=N/NC(=O)c2c(C)nc3ccc(Cl)cn23)cc(OC)c1OC | 2.9 | -3.6 | -43.8 | -39.7 | x
O=[N+]([O-])c1ccc2[nH]c(O)c(N=NC3CS(=O)(=O)CC3O)c2c1 (stereo unspecified) | 5.2* | -4.7 | -6.1 | 4.8 | 5.0*
C=CCN(CC=C)C(=S)NC(=O)/C=C/c1ccc(OC)cc1 | 4.8* | -8.6 | 1.9 | -0.1 | 1.8
CN1C(=O)C2(NCCc3c2[nH]c2ccccc32)c2ccccc21 (stereo unspecified) | -0.2 | 1.7 | -0.4 | 2.7 | x
O=C(O)c1cccc(Cn2c(Cl)c(/C=N/NC(=O)c3ccco3)sc2=O)c1 | 7.0* | -5.5 | -15.5 | 0.6 | 7.4*
COCCn1c(=NC(=O)c2ccc3c(c2)OCCO3)sc2cc(S(N)(=O)=O)ccc21 | 6.2* | -15.2 | -450.2 | -359.9 | 2.5
Cc1ccnc(Sc2ccc([N+](=O)[O-])cc2[N+](=O)[O-])n1 | 2.1 | 4.2 | 5.8 | 5.8 | x
COC(=O)C1=C(C)N(Cc2ccccc2C(F)(F)F)C(=NCC2CC2)NC1CCc1ccccc1 (stereo unspecified) | -1.3 | x | -1.2 | -0.6 | x
CCn1c(O)c(N=NC(=O)CNC(=O)c2ccco2)c2ccccc21 | 1.3 | -7.4 | 0.8 | -1.4 | x
C=CCNc1sc(C(=O)C2CC2)c(N)c1C#N | 6.4* | -8.0 | 1.5 | -0.2 | 4.8*
COc1cc(C(=O)N/N=C/c2sc(=O)n(-c3ccccc3)c2Cl)cc(OC)c1OC | 2.8 | -1.4 | -4.9 | -7.4 | x
Cc1cc2c(nc1C)CCCN2Cc1ccccn1 | -0.4 | x | -124.7 | -97.0 | x
COc1cccc(Oc2nnnn2-c2ccccc2)c1 | 4.7* | -3.1 | 5.2 | 3.2 | 1.2
O=C1OC(c2ccco2)=N/C1=C\c1ccc(-c2cccc(C(F)(F)F)c2)o1 | 5.6* | -2.2 | -31.7 | -27.6 | 2.4
CCc1ccc(S(=O)(=O)/N=C2\C=C(Nc3ccc(C(=O)O)cc3)C(=O)c3ccccc32)cc1 | 63.6* | -6.8 | -1.0 | 5.8 | 68.9*
CC(C)(C)c1cc(-c2ccco2)c(C#N)c(SCC#N)n1 | 9.2* | -0.4 | -14.4 | -18.9 | 5.2*
COC(=O)[C@]12C[C@H](CC(=O)NCc3cccs3)C(=O)N(Cc3ccccc3)C1=C[C@H](C(C)(C)C)O[C@@H]2C | -0.4 | x | 3.9 | 1.1 | x
Cn1c(C(=O)O)cc2c(=O)n3ccccc3nc21 | 5.3* | -8.0 | i | i | 2.3
COc1ccc(Oc2nnnn2-c2ccccc2)cc1 | 0.7 | 0.4 | -3.6 | -0.7 | x
SMILES | MsrA inhibitor | bovine MsrA act | PLCb3 inh | PLC-gamma1 inh | MsrA conf
O=C(Nc1ccc2c(c1)OCO2)c1cccc(S(=O)(=O)N2CCOCC2)c1 | 0.1 | -9.1 | -7.1 | 3.9 | x
O=C(N=Nc1c(O)[nH]c2ccccc12)c1ccco1 | 6.8* | -8.6 | 2.3 | 3.5 | 5.0*
COc1ccccc1NS(=O)(=O)c1cc([N+](=O)[O-])ccc1N/N=C/c1sc(N2CCOCC2)nc1-c1ccccc1 | 10.7* | -2.1 | -7.0 | -1.1 | 7.0*
O=C1NC(=S)N/C1=C/c1cc([N+](=O)[O-])ccc1N1CCOCC1 | 5.0* | -3.8 | -16.9 | -14.5 | 3.0
O=C(NCc1ccccc1)[C@@H]1CCCN1C(=O)[C@H]1CCCN1C(=O)c1ccccc1 | 0.0 | x | 2.5 | 2.2 | x
O=C(N/N=C/c1ccccn1)c1ccncc1 | -1.3 | -1.1 | -5.3 | -1.1 | x
Cc1cc(Nc2cccc([N+](=O)[O-])c2)cc(=O)n1-c1cccc([N+](=O)[O-])c1 | 0.6 | x | 1.3 | 0.4 | x
COc1ccc(/C(O)=C(\C#N)c2nc3ccccc3n2C)cc1OC | 6.9* | -6.3 | -3.9 | 0.3 | 6.0*
COc1ccc(NC(=O)C2(C)CCCN(C(C)=O)C2)cc1F (stereo unspecified) | -0.8 | 0.8 | 3.0 | 0.5 | x
C[C@@H]1CN([C@@H](C)CO)C(=O)CCCn2nncc2CO[C@@H]1CN(C)C(=O)NC1CCCCC1 | -1.1 | -6.5 | 3.1 | 1.0 | x
CCN(CC)CCCn1c2c(c(SCC(=O)Nc3cccc4ccccc34)nc1=O)CCC2 | 1.0 | -2.6 | -12.5 | -2.8 | x
O=C(NCCN1CCOCC1)c1ccc(=O)oc1 | 5.4* | -5.8 | -20.1 | -13.1 | 4.2
COc1ccc(-n2c(SCC(=O)Nc3ccccc3-c3ccccc3)nnc2-c2ccccc2)cc1 | x | x | -2.9 | 5.4 | x
CCN(CC)c1ccc(C=Nc2ccc(N(C)C)cc2)c(O)c1 | 5.9* | -11.5 | -45.6 | -38.1 | 1.9
N#C/C(=C\c1cccc([N+](=O)[O-])c1)C(=O)NCc1cccnc1 | 1.1 | -4.3 | -2.2 | -3.4 | x
C/C(=N\Nc1ccc(Cl)c(C(=O)O)c1)c1cc2ccccc2o1 | 5.4* | -5.0 | -11.7 | -8.3 | 5.8*
Cc1ccc(S(=O)(=O)/N=C2\C=C(Nc3cccc(C(=O)O)c3)C(=O)c3ccccc32)c(C)c1 | 25.3* | -2.6 | -2.4 | 6.2 | 30.2*
COc1ccc(/C=C/C(=O)NC(=S)NNC(=O)c2cccnc2)cc1 | 6.0* | -2.5 | -13.9 | -13.1 | 5.2*
CCOC(=O)C1CCCN(C(=O)C2CCC(CNS(=O)(=O)c3ccc(NC(C)=O)cc3)CC2)C1 (stereo unspecified) | 0.4 | -0.1 | 3.6 | 3.4 | x
COc1cc(/C=N/Nc2ccccn2)cc(OC)c1O | 6.0* | -4.3 | -3.7 | -1.0 | 4.5
Cc1ccc(S(=O)(=O)/N=C2\C=C(Nc3cccc(C(=O)O)c3)C(=O)c3ccccc32)cc1 | 41.7* | -1.2 | -3.1 | 5.6 | 19.6*
CC(=O)Nc1nc(COc2ccccc2)cs1 | 0.7 | -1.4 | 6.8 | 5.4 | x
CC(C)(C)S(=O)(=O)N1C[C@H]2CC(=O)C(CCO)=C2[C@@H]1CCO | -1.0 | x | 4.5 | 1.2 | x
CCSc1nnc(NC(=O)/C=C/c2ccco2)s1 | 1.7 | -7.9 | -61.4 | -29.1 | x
CCOc1cc(S(=O)(=O)NCc2ccco2)c(OCC)cc1-n1cnnn1 | 7.7* | -3.0 | -35.8 | -30.4 | 3.4
SMILES | MsrA inhibitor | bovine MsrA act | PLCb3 inh | PLC-gamma1 inh | MsrA conf
COc1ccc(-c2cc3ccc(O)cc3oc2=O)cc1OC | 2.7 | -4.1 | i | i | x
CCOC(=O)N1CCC(Nc2c(-c3ccc(C)cc3)c(=O)c2=O)CC1 | 4.9* | -3.8 | 3.9 | 5.3 | 3.3
CN(Cc1ccc(Cl)cc1)C(C(=O)NC1CCCCC1)c1ccnc2ccccc12 (stereo unspecified) | 2.8 | -6.4 | -0.3 | -0.9 | x
Cn1c(NC(=O)/C=C/c2c(F)cccc2Cl)cc(=O)n(C)c1=O | 0.3 | -5.3 | 2.9 | 0.3 | x
N#C/C(=C(/O)CSc1ccccc1C(=O)O)c1nc2ccccc2s1 | 7.1* | -4.5 | -10.8 | -9.9 | 7.1*
Cc1ccccc1-c1ccc2c(c1)[C@@H]1C[C@H]3[C@@H](CN1CC2)[C@H](C)OC(c1ccccc1)N3C (stereo partly specified) | -0.6 | x | -77.7 | -68.5 | x

Screens from PubChem BioAssay.
